PubChem BioAssay AID1159580 (chemical genetic matrix, 2015)
Values joined by “and” are separate entries in the source; they are usually repeats but may differ in a detail not shown here. Equal values may be shown once. In all, about 5,500 compounds went through this assay and about 2,000 (36%) were called active. Not shown: some 18% with an inconclusive outcome. Rule as the data show it: active = normalized growth mostly below about 0.91 (no sharp cut-off); inconclusive = no clear call, values can overlap the other calls; inactive = mostly above about 0.92. This is one part of the list.

Assay: chemical genetic growth profiling, strain panel (AID 1159580);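 also: tested at 20 µM; growth read once vehicle control cultures reached saturation at 30 °C; 1 = growth at the plate median or of vehicle wells; lower values mean less growth of the strain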
Settings: growth OD

Measured: normalized growth

CC(=O)O[C@@H]1CC[C@@]2(C)C(C[C@@H](OC(C)=O)[C@@]3(C)C4=CC(=O)O[C@@H](c5ccoc5)[C@]4(C)CCC23)C1(C)C (stereo partly drawn)
inactive: S. cerevisiae deletion strains, locus YBR021W, strain FUR4, stronger effect = lower value 1.01 | S. cerevisiae deletion strains, locus YBR229C, strain ROT2, stronger effect = lower value 1.01 | S. cerevisiae deletion strains, locus YCL029C, strain bik1, stronger effect = lower value 0.99 | S. cerevisiae deletion strains, locus YDL035C, strain GPR1, stronger effect = lower value 1.03 | S. cerevisiae deletion strains, locus YDL074C, strain BRE1, stronger effect = lower value 1 | S. cerevisiae deletion strains, locus YDL101C, strain DUN1, stronger effect = lower value 1.01 | S. cerevisiae deletion strains, locus YDL134C, strain PPH21, stronger effect = lower value 1.01 | S. cerevisiae deletion strains, locus YDL185W, strain tfp1, stronger effect = lower value 0.996 | S. cerevisiae deletion strains, locus YDL192W, strain arf1, stronger effect = lower value 1 | S. cerevisiae deletion strains, locus YDR101C, strain arx1, stronger effect = lower value 1 | S. cerevisiae deletion strains, locus YDR162C, strain NBP2, stronger effect = lower value 1.02 | S. cerevisiae deletion strains, locus YDR318W, strain mcm21, stronger effect = lower value 1 | S. cerevisiae deletion strains, locus YDR388W, stronger effect = lower value 1 | S. cerevisiae deletion strains, locus YDR502C, strain sam2, stronger effect = lower value 0.983 | S. cerevisiae deletion strains, locus YEL061C, strain CIN8, stronger effect = lower value 1.02 | S. cerevisiae deletion strains, locus YER110C, stronger effect = lower value 1 | S. cerevisiae deletion strains, locus YER155C, strain BEM2, stronger effect = lower value 1.02 | S. cerevisiae deletion strains, locus YER167W, strain BCK2, stronger effect = lower value 1.02 | S. cerevisiae deletion strains, locus YGL078C, strain dbp3, stronger effect = lower value 0.994 | S. cerevisiae deletion strains, locus YGL086W, strain mad1, stronger effect = lower value 1.02 | S. cerevisiae deletion strains, locus YGL248W, strain PDE1, stronger effect = lower value 0.999 | S. cerevisiae deletion strains, locus YGR135W, strain pre9, stronger effect = lower value 0.973 | S. cerevisiae deletion strains, locus YGR252W, strain gcn5, stronger effect = lower value 0.918 | S. cerevisiae deletion strains, locus YHR030C, strain SLT2, stronger effect = lower value 0.962 | S. cerevisiae deletion strains, locus YHR079C, strain IRE1 (second series), stronger effect = lower value 1 | S. cerevisiae deletion strains, locus YHR079C, strain IRE1, stronger effect = lower value 0.998 | S. cerevisiae deletion strains, locus YHR094C, strain hxt1, stronger effect = lower value 0.998 | S. cerevisiae deletion strains, locus YHR129C, strain ARP1, stronger effect = lower value 1.02 | S. cerevisiae deletion strains, locus YHR200W, strain rpn10, stronger effect = lower value 0.976 | S. cerevisiae deletion strains, locus YIL066C, strain RNR3, stronger effect = lower value 1.03 | S. cerevisiae deletion strains, locus YIL073C, strain SPO22, stronger effect = lower value 0.996 | S. cerevisiae deletion strains, locus YIL125W, strain kgd1, stronger effect = lower value 1 | S. cerevisiae deletion strains, locus YIR030C, strain dcg1, stronger effect = lower value 1 | S. cerevisiae deletion strains, locus YJL095W, strain BCK1, stronger effect = lower value 0.986 and 0.998 | S. cerevisiae deletion strains, locus YJL134W, strain LCB3, stronger effect = lower value 1.02 | S. cerevisiae deletion strains, locus YJL168C, strain set2, stronger effect = lower value 1 | S. cerevisiae deletion strains, locus YJL187C, strain SWE1 (second series), stronger effect = lower value 1 | S. cerevisiae deletion strains, locus YJR066W, strain TOR1, stronger effect = lower value 0.918 | S. cerevisiae deletion strains, locus YKL009W, strain mrt4, stronger effect = lower value 1.05 | S. cerevisiae deletion strains, locus YKL068W, stronger effect = lower value 1 | S. cerevisiae deletion strains, locus YKL085W, strain MDH1 (second series), stronger effect = lower value 1.03 | S. cerevisiae deletion strains, locus YKL085W, strain MDH1, stronger effect = lower value 1.03 | S. cerevisiae deletion strains, locus YKL190W, strain CNB1, stronger effect = lower value 1.02 | S. cerevisiae deletion strains, locus YKR001C, strain vps1, stronger effect = lower value 0.998 | S. cerevisiae deletion strains, locus YLR039C, strain RIC1, stronger effect = lower value 1.04 | S. cerevisiae deletion strains, locus YLR058C, strain SHM2, stronger effect = lower value 1.01 | S. cerevisiae deletion strains, locus YLR102C, strain apc9, stronger effect = lower value 0.998 | S. cerevisiae deletion strains, locus YLR113W, strain HOG1, stronger effect = lower value 0.981 | S. cerevisiae deletion strains, locus YLR268W, strain sec22, stronger effect = lower value 0.99 | S. cerevisiae deletion strains, locus YLR371W, strain rom2, stronger effect = lower value 1.01 | S. cerevisiae deletion strains, locus YLR418C, strain cdc73, stronger effect = lower value 0.909 | S. cerevisiae deletion strains, locus YML016C, strain PPZ1, stronger effect = lower value 1.02 | S. cerevisiae deletion strains, locus YML032C, strain rad52, stronger effect = lower value 1 | S. cerevisiae deletion strains, locus YML124C, strain tub3, stronger effect = lower value 0.999 | S. cerevisiae deletion strains, locus YMR078C, strain ctf18, stronger effect = lower value 1.01 | S. cerevisiae deletion strains, locus YMR223W, strain ubp8, stronger effect = lower value 0.988 | S. cerevisiae deletion strains, locus YMR307W, strain GAS1, stronger effect = lower value 0.953 | S. cerevisiae deletion strains, locus YNL067W, strain RPL9B, stronger effect = lower value 1 | S. cerevisiae deletion strains, locus YNL183C, strain NPR1, stronger effect = lower value 0.931 | S. cerevisiae deletion strains, locus YNL233W, strain BNI4, stronger effect = lower value 0.993 | S. cerevisiae deletion strains, locus YNL250W, strain rad50, stronger effect = lower value 0.992 | S. cerevisiae deletion strains, locus YNL271C, strain bni1, stronger effect = lower value 1 | S. cerevisiae deletion strains, locus YNL298W, strain CLA4, stronger effect = lower value 0.989 | S. cerevisiae deletion strains, locus YNL307C, strain MCK1, stronger effect = lower value 0.993 | S. cerevisiae deletion strains, locus YNR052C, strain pop2, stronger effect = lower value 0.993 | S. cerevisiae deletion strains, locus YOL006C, strain TOP1, stronger effect = lower value 0.986 | S. cerevisiae deletion strains, locus YOL012C, strain htz1 0.707 | S. cerevisiae deletion strains, locus YOL147C, strain pex11, stronger effect = lower value 1 | S. cerevisiae deletion strains, locus YOR061W, strain CKA2, stronger effect = lower value 1.02 | S. cerevisiae deletion strains, locus YOR069W, strain VPS5, stronger effect = lower value 1.02 | S. cerevisiae deletion strains, locus YOR136W, strain idh2, stronger effect = lower value 0.996 | S. cerevisiae deletion strains, locus YOR144C, strain elg1, stronger effect = lower value 1.01 | S. cerevisiae deletion strains, locus YOR184W, strain ser1, stronger effect = lower value 1.01 | S. cerevisiae deletion strains, locus YOR231W, strain MKK1, stronger effect = lower value 0.999 | S. cerevisiae deletion strains, locus YOR316C, strain cot1, stronger effect = lower value 0.999 | S. cerevisiae deletion strains, locus YPL055C, strain LGE1, stronger effect = lower value 0.997 | S. cerevisiae deletion strains, locus YPL256C, strain CLN2, stronger effect = lower value 0.973 | S. cerevisiae deletion strains, locus YPR119W, strain clb2, stronger effect = lower value 1 | S. cerevisiae deletion strains, locus YPR141C, strain kar3, stronger effect = lower value 0.993 | S. cerevisiae deletion strains, locus YPR163C, strain tif3, stronger effect = lower value 0.988 | S. cerevisiae deletion strains, locus YPR167C, strain met16, stronger effect = lower value 0.995 | S. cerevisiae deletion strains, strain wtn01, stronger effect = lower value 0.986 | S. cerevisiae strains, strain wild type, stronger effect = lower value 1.02
